About 79,000 compounds went through this panel and 15% of them were active in at least one assay; those are over-represented in the sample as a whole. Rule as the data show it: active = growth inhibition above about 70%; inactive = the rest.
Tests used:
[1] = NCI Yeast Anticancer Drug Screen. Data for the rad50 strain (AID 155);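 also: 0% = growth of vehicle-only cultures of the same strain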; settings: S. cerevisiae rad50 strain growth inhibition; at 50.0 µM; stronger effect = higher value
Method in brief: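 Vehicle-treated cultures provide the reference for the growth inhibition reported for compound-exposed, repair-deficient yeast.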

[2] = NCI Yeast Anticancer Drug Screen. Data for the mec2-1 strain (AID 157); settings: S. cerevisiae mec2-1 strain, at 50.0 µM, stronger effect = higher value
Method in brief: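 Strain: mec2-1 (DNA repair/cell cycle alteration). Compound exposure, then growth measured; inhibition expressed relative to vehicle.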

[3] = NCI Yeast Anticancer Drug Screen. Data for the sgs1 mgt1 strain (AID 161);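 also: 0% = growth of cultures given vehicle only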; settings: S. cerevisiae sgs1 mgt1 strain, at 50.0 µM, stronger effect = higher value
Method in brief: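 Mutant yeast exposed to compound; growth scored against vehicle-only wells.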

[4] = NCI Yeast Anticancer Drug Screen. Data for the cln2 rad14 strain (AID 165);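 also: 0% = growth equal to vehicle treated cultures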; settings: S. cerevisiae cln2 rad14 strain, at 50.0 µM, stronger effect = higher value
Method in brief: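 Compounds are applied to the cln2 rad14 yeast strain, and growth is then compared with that of vehicle-treated cultures to give inhibition.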

[5] = NCI Yeast Anticancer Drug Screen. Data for the bub3 strain (AID 167); settings: S. cerevisiae bub3 mutant strain, at 50.0 µM, stronger effect = higher value
Method in brief: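 Mutant yeast screening strain plus compound; vehicle-treated cultures serve as the 0% inhibition reference.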

[6] = NCI Yeast Anticancer Drug Screen. Data for the mlh1 rad18 strain (AID 175); settings: S. cerevisiae mlh1 rad18 strain growth inhibition; at 50.0 µM; stronger effect = higher value
Method in brief: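 Read-out is yeast growth inhibition, calculated against vehicle-only controls. The compound was applied to a strain engineered with DNA damage repair alterations.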

Measured: growth inhibition

[Mn+2].[NH-]CC(=O)NC(Cc1ccccc1)C(=O)O.[NH-]CC(=O)NC(Cc1ccccc1)C(=O)O (stereo not given)
inactive: [1] -15.5% | [2] -11.3% | [3] -10.7% | [4] -34.2% | [5] 4.05% | [6] -8%

O=C(O)c1cc(-c2c(Cl)cccc2Cl)nc2cc3ccccc3cc12
inactive: [1] 26% | [2] 15.8% | [3] 28.9% | [4] 21.4% | [5] 36.4% | [6] 26.4%

CC(C)OC(=O)CO
inactive: [1] 29.6% | [2] 3.55% | [3] 14.2% | [4] 12.2% | [5] 10.5% | [6] 13.2%

CN(CN(C)/N=C/c1cccc([N+](=O)[O-])c1)/N=C\c1cccc([N+](=O)[O-])c1
inactive: [1] -0.05% | [2] -11.6% | [3] -2.9% | [4] -40.9% | [5] 4.95% | [6] -14.3%

C(=C(/C=C/C(=C/c1ccccc1)c1ccccc1)c1ccccc1)\c1ccccc1
inactive: [1] 33.5% | [2] 13.8% | [3] -11.7% | [4] -59% | [5] 0.65% | [6] -0.65%

C/C(=C/C(=O)O)c1ccccc1
inactive: [1] 10.7% | [2] -14.4% | [3] 2.2% | [4] -19.6% | [5] -15.3% | [6] -1.95%

CN(C)N=Nc1ccc(C(=O)N/N=C/c2ccc([N+](=O)[O-])cc2)cc1
inactive: [1] -0.95% | [2] 40.5% | [3] 4.75% | [4] -5.75% | [5] 23.9% | [6] 17.9%

CCOC(=O)c1sc(N)nc1C
inactive: [1] -17.8% | [2] -12.2% | [3] -17.2% | [4] -21.9% | [5] -11.5% | [6] 0.35%

CCOC(=O)c1nc(SC)sc1NC(=O)c1ccccc1[N+](=O)[O-]
inactive: [1] 21.2% | [2] -4.6% | [3] -8.75% | [4] 11.6% | [5] 3% | [6] -2.65%

CN(C)C(=S)OCC(C)(C)C
inactive: [1] -1.45% | [2] -14.8% | [3] -18.3% | [4] -35.3% | [5] 3.4% | [6] -23.6%

CC(=O)NC(C=O)C(O)C(O)C(O)C(=O)O (stereo not given) (tested in a mixture with another compound)
inactive: [1] -25.4% | [2] -31.2% | [3] -22.2% | [4] 1.8% | [5] -22.9% | [6] -4.9%

NC1(C(=O)O)CCCC1C(=O)O (stereo not given)
inactive: [1] -8.7% | [2] -26.6% | [3] -23.1% | [4] 15.9% | [5] -6.3% | [6] -2.75%

Nc1nc(-c2ccccc2)[nH]c(=O)n1
inactive: [1] -3.3% | [2] -0.45% | [3] -37% | [4] -62.8% | [5] -22.4% | [6] -33%

CC(C)=Cc1cc(C(=O)Nc2ccc(Cl)c(Cl)c2)nc(N)n1
inactive: [1] -25.2% | [2] -45.4% | [3] -10.6% | [4] -0.5% | [5] -41.8% | [6] -32.1%

O=C(NNC1=NCCN1)c1ccco1
inactive: [1] -7.5% | [2] -21.1% | [3] -9.8% | [4] -32.4% | [5] -2.3% | [6] -2.25%

COc1c2occc2c(OC)c2c(=O)c(S(=O)(=O)NC(=O)Nc3ccc(Cl)cc3)coc12
inactive: [1] 5.7% | [2] -11.8% | [3] 3.65% | [4] -55.8% | [5] -20.3% | [6] 2.4%

C(/C=C/c1ccccc1)=C1SCCCS1
inactive: [1] 0.55% | [2] -7.6% | [3] -4.7% | [4] -18.9% | [5] -2.15% | [6] -4.6%

CN(C)C=NC1CC(C)(C)NC(C)(C)C1
inactive: [1] -18.2% | [2] 2.2% | [3] 3.1% | [4] -49.1% | [5] 13.2% | [6] -12.9%

CN(CCc1ccccn1)c1ccc2c(c1)C(=O)c1ccccc1-2
inactive: [1] 46.9% | [2] 13.4% | [3] -1.8% | [4] -13.1% | [5] -2.7% | [6] 9.85%

CCC(C)N1C(=O)c2ccccc2C1=O (stereo not given)
inactive: [1] 33% | [2] -13.6% | [3] 17.1% | [4] -13.6% | [5] 11.3% | [6] 27.1%

CC(C)=CCNc1ncnc2c1ncn2CCC(=O)OC(C)(C)C
inactive: [1] -9.75% | [2] -3.2% | [3] -3.7% | [4] -15.9% | [5] 10.1% | [6] 1.55%

COc1cc(C(c2ccc3c(c2)OCO3)C2SCCCS2)cc(OC)c1OC (stereo not given)
inactive: [1] 25.2% | [2] 13.7% | [3] 21% | [4] 6.6% | [5] -12% | [6] 37.9%

COc1cc2c3cc1Oc1c(OC)c(OC)cc4c1C(Cc1ccc(O)c(c1)Oc1ccc(cc1)CC3N(C)CC2)CN(C)C4 (stereo not given)
inactive: [1] -17.6% | [2] -37.9% | [3] -3.6% | [4] -17.4% | [5] 3.35% | [6] 25.1%

COC(=O)C1C(COS(C)(=O)=O)ON2CCC(OC)(OC)C12 (stereo not given)
inactive: [1] 4.85% | [2] 11.1% | [3] 17.8% | [4] -15.8% | [5] 7.3% | [6] 43.1%

Nc1nc2c(c(-c3ccccc3Cl)n1)COC/C2=C\c1ccccc1Cl
inactive: [1] 15.7% | [2] 18.8% | [3] 54% | [4] 25.1% | [5] 41.1% | [6] 50%

CN(C)C(=O)c1cccc([N+](=O)[O-])c1
inactive: [1] 1% | [2] -3.5% | [3] -4.65% | [4] 2.65% | [5] 13.2% | [6] 31.9%

CCOC(=O)C(C#N)C1=CC(=O)C(=O)c2ccc(OC)cc21 (stereo not given)
inactive: [1] 14% | [2] 11.3% | [3] -5.5% | [4] 27.9% | [5] -9.95% | [6] 9.1%

CC(C)C(=O)CC1(O)C(=O)Nc2ccc([N+](=O)[O-])cc21 (stereo not given)
inactive: [1] -9.95% | [2] -0.2% | [3] -7.75% | [4] -34.9% | [5] 4.15% | [6] 2.5%

CCCC(CCCC(=O)O)C(=O)O (stereo not given)
inactive: [1] -4% | [2] -9.8% | [3] 0.95% | [4] -8.2% | [5] 11.9% | [6] 6.1%

CCCCCCc1cc2cc(C(=O)Nc3nc(C45CC6CC(CC(C6)C4)C5)cs3)c(=O)oc2cc1O
inactive: [1] -16.4% | [2] -19.8% | [3] -1.15% | [4] 17.9% | [5] -16.6% | [6] -11.7%

O=C(O)C(Cc1ccccc1)c1ccc(Cl)cc1 (stereo not given)
inactive: [1] 38.1% | [2] 27.3% | [3] 43.1% | [4] 20.6% | [5] 41.8% | [6] 25.9%

CNC(=S)ON1CCCCC1
inactive: [1] 6.65% | [2] 19.9% | [3] -23.3% | [4] -7.95% | [5] -5.95% | [6] -38.5%

CCCCCC(=O)C#Cc1ccccc1
inactive: [1] 24.1% | [2] 11.1% | [3] 11.7% | [4] -7.25% | [5] -4.9% | [6] 20.4%

C(=NCCN=Cc1ccccc1)c1ccccc1
inactive: [1] -10.7% | [2] -6.9% | [3] -21.8% | [4] 3.25% | [5] -11.7% | [6] -8.9%

CNc1cccc2c1C(C)C[C@]1(C)C(=O)Nc3ccccc3[C@H]21 (stereo not given in full)
inactive: [1] -36.5% | [2] -19.7% | [3] -22.6% | [4] -31.1% | [5] -35.8% | [6] -80.3%

Cc1cc2c(cc1C)NC1=C(N2)OC(c2cccc(O)c2)C1=O (stereo not given)
inactive: [1] 1.9% | [2] -16.9% | [3] 1.55% | [4] 4.4% | [5] -31.4% | [6] 11.8%

CC(=O)N(C(C)=O)n1c(Cc2ccc(C)cc2)nn(C(C)=O)c1=O
inactive: [1] -26.9% | [2] 15.2% | [3] -16.9% | [4] 13.3% | [5] -1.75% | [6] -27.9%

O=C(O/N=C(\c1ccccc1)C(Br)c1ccccc1)c1ccccc1 (stereo not given)
inactive: [1] -2.75% | [2] 10.2% | [3] 2.9% | [4] -2.05% | [5] 8.4% | [6] -2.55%

O=C(O)C1CCC2CCCC21 (stereo not given)
inactive: [1] -25.2% | [2] -7.3% | [3] 8.95% | [4] -10.9% | [5] -18% | [6] 15.5%

CCN(C/C=C/CN(CC)C(=S)Nc1ccccc1)C(=S)Nc1ccccc1
inactive: [1] 29.6% | [2] -7.85% | [3] 5.2% | [4] 18.8% | [5] -1.1% | [6] 9.8%

Source: PubChem BioAssay (NCI)
